Nrf2 ARE act: Nrf2 pathway activation | AREc32 ARE-luciferase reporter (MCF7-derived line), luminescence, 24 h | Potency, µM (highest dose often 46.1 µM), without a hit: top-dose activation, hits mostly activators | hit rate 0.31% among 410,000 | AID 624171; also: potency is read from the fitted curve at half-maximal effect; % of control where 0% means no effect; nearly all actives have a fitted effect of over 65% in size
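Steps: seed AREc32_Fluc cells (1000/well, 5% FBS OPTI-MEM); incubate overnight at 37 deg C; add 23 nL compound; incubate 24 hr; add Steady-Glo; hold 30 min RT; read luminescence.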
ALOX12 inh: ALOX12 (human) lipoxygenase inhibition; P18054; purified 12hLO, xylenol orange hydroperoxide absorbance; Potency, µM (series often up to 108 µM), for inactives: at the highest dose activity change, negative = inhibition, actives largely listed as inhibitors; hit rate 1.1% among 580,000; AID 1671190; also: potency is read from the fitted curve at half-maximal effect; % is scaled to controls: 0 for no effect and ±100 for the full control effect
Target sequence (P18054 whole entry, looked up): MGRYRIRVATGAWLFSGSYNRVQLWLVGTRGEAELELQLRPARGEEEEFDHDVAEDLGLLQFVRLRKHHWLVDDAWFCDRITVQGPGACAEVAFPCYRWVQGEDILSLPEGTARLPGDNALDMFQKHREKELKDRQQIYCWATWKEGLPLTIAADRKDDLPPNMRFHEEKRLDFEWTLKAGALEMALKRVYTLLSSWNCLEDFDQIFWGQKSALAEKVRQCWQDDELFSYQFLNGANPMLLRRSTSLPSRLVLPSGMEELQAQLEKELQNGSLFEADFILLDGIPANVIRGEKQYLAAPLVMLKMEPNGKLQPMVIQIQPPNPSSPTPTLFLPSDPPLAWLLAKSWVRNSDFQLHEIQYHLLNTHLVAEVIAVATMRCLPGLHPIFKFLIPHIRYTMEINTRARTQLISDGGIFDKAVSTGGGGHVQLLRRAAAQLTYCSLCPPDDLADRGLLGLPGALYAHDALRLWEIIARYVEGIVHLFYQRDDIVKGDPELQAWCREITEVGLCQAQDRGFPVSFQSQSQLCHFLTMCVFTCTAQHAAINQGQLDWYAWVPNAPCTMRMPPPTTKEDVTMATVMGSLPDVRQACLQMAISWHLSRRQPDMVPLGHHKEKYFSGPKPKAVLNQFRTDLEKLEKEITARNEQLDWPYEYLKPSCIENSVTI
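Hydroperoxide product was detected by ferrous iron/xylenol orange as the 573 to 405 nm absorbance ratio. Arachidonic acid at 40 uM (final) was turned over for 30 min at room temperature by 150 nM human 12hLO, pH 7.0 Hepes buffer, after 15 min compound preincubation.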
mIDH1 inhibitor: inhibitors of human mutant IDH1 R132H | hit rate 0.093% among 390,000 | Potency, µM (series often up to 76.6 µM), inactives show top-dose activity change, negative = inhibition, hits mostly inhibitors | AID 602179 | O75874 | IDH1-R132H enzyme, NADPH consumption, diaphorase/resazurin fluorescence; also: potency is read from the fitted curve at half-maximal effect; % is scaled to controls: 0 for no effect and ±100 for the full control effect; nearly all actives have a fitted effect of over 65% in size
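IDH1-R132H (0.5 ug/mL dispensed) in pH 7.5 Tris buffer was preincubated 30 min with compound, then given a substrate mix of 0.016 mM NADPH and 2 mM alpha-KG for 80 min at room temperature; remaining NADPH was read by diaphorase/resazurin fluorescence.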
LDHA inh: inhibitors of human lactate dehydrogenase A. P00338. purified LDHA, NADH/diaphorase-resazurin fluorescence; hits give low values. activity change, % (values are at about 110 or 230 µM). hit rate 0.15% among 480,000; in the data active = activity change below about -30%; inconclusive = mostly about -25% to -30%;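 also: plate controls were DMSO wells for no effect and wells without enzyme for full effect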
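Human LDH5 at 2 nM final in Tris HCl pH 7.4 with 0.06 mM NADH and 0.2 mM pyruvate, reacted 5 minutes at room temperature. Remaining NADH coupled via diaphorase/resazurin; resorufin fluorescence read at 0 and 20 minutes, normalized to enzyme-free and DMSO wells.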
Nrf2 inh: Nrf2 pathway inhibition; Potency, µM (top dose mostly 46 µM), for inactives: at the top dose activity change, negative = inhibition, usual class: inhibitors; hit rate 2.1% among 360,000; A549 ARE-Fluc reporter, luciferase luminescence, 18-24 h; AID 504444; also: potency is read from the fitted curve at half-maximal effect; % is scaled to controls: 0 for no effect and ±100 for the full control effect; nearly all actives have a fitted effect of over 60% in size
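A549 ARE_Fluc cells, 5000/well, 5% FBS OPTI-MEM; compounds in dose-response, 18-24 h at 37 °C/5% CO2; CellTiter-Fluor viability read (Ex 405/Em 525), then BugLite luciferase luminescence = Nrf2 activity.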
A549 tox: counter-screen for Nrf2 inhibitors: cytotoxicity in A549 cells; A549 ARE-Fluc cells, CellTiter-Fluor viability, 18-24 h; Potency, µM (doses to about 46 µM), inactives show top-dose activity change, negative = cytotoxicity, actives largely listed as inhibitors; hit rate 0.16% among 390,000; also: potency is read from the fitted curve at half-maximal effect; % is scaled to controls: 0 for no effect and ±100 for the full control effect
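Cytotoxicity counterscreen: CellTiter-Fluor fluorescence was measured in A549 ARE_Fluc cells after 18-24 h of compound exposure in a concentration series. The subsequent BugLite luminescent read reports ARE-luciferase activity.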
The depositor's hits bear a star; ! = a repeat was not active; [ ] = remark or other dose. In the library only some 2.7% were active in any assay of this set; here they are far more common. Unless noted, calls follow the shape of the dose curve; as a rule, active = well fitted curve in the direction sought with a large enough effect; inconclusive = small, poorly fitted or top-dose-only effect, or another doubt; inactive = no such curve, though single readings can be large; an effect the other way counts as inactive or inconclusive.

`O=C(CC(Nc1ccc(F)cc1)C(=O)O)c1ccccc1` (stereo not drawn) gave Nrf2 ARE act 20µM*, ALOX12 inh -22%, mIDH1 inhibitor 10%, LDHA inh 2, Nrf2 inh inconclusive and A549 tox 1%.
Screening COCC(=O)N1C[C@H]2CON(C)[C@H]2C[C@H]1c1cccc(-c2ccccc2OC)c1 returned Nrf2 ARE act 0%, ALOX12 inh -4%, mIDH1 inhibitor 14% and LDHA inh -31*.
CC(/C=C/c1ccccc1)=N\NC(N)=S was read as Nrf2 ARE act 7%, ALOX12 inh 11µM*, mIDH1 inhibitor 0%, LDHA inh -5, Nrf2 inh 2% and A549 tox -3%.
Screening CC(C)NC(=O)c1nc(-c2ccc(COc3ccc4c(c3)OCO4)cc2)no1 returned ALOX12 inh 21% and LDHA inh 8.
For COc1cccc(/C=N/NC(=O)c2cc3cc([N+](=O)[O-])ccc3s2)c1O the results were Nrf2 ARE act 0%, ALOX12 inh inconclusive, mIDH1 inhibitor -2%, LDHA inh -5, Nrf2 inh 15µM* and A549 tox inconclusive.
`Cn1ncc2c(O/N=C(\N)c3ccc(C(C)(C)C)cc3)ncnc21` gave Nrf2 ARE act -2%, mIDH1 inhibitor 5%, LDHA inh 8, Nrf2 inh 18µM* and A549 tox 16µM*.
CC(C)(C)C(=O)Nc1ccccc1N1CCN(C(=O)c2ccc(Cl)cc2)CC1 was read as Nrf2 ARE act 0%, ALOX12 inh 0%, mIDH1 inhibitor 0%, LDHA inh 5, Nrf2 inh -3% and A549 tox -3%.
For O=C(O)C1Cc2ccccc2S1 (stereo not drawn) the results were ALOX12 inh -5% and LDHA inh 4.
CCOc1ccc(S(=O)(=O)NCCc2ccccc2)cc1-c1nc(C)no1 was read as ALOX12 inh 2% and LDHA inh 7.
For Cn1c(=O)c2c(ncn2CC(=O)NC(=O)NC2CCCC2)n(C)c1=O the results were ALOX12 inh 19% and LDHA inh -34*.
For CCN(CC)Cc1cc(Nc2c3ccccc3nc3c4ccccc4n(C)c23)cc(CN(CC)CC)c1O the results were Nrf2 ARE act inconclusive, ALOX12 inh inconclusive, mIDH1 inhibitor 7%, LDHA inh 10, Nrf2 inh inconclusive and A549 tox 16µM*.
Screening CCCc1c(C(=O)Nc2cc(C(C)(C)C)on2)cnn1-c1ccccc1 returned Nrf2 ARE act 0%, ALOX12 inh inconclusive, mIDH1 inhibitor 8%, LDHA inh -1, Nrf2 inh 6.5µM* and A549 tox 0%.
For CCc1cccc2c(C(=O)C(=O)Nc3cccc(F)c3)c[nH]c12 the results were ALOX12 inh -8% and LDHA inh 1.
`COC1CCN(C(=O)c2ccnc(-c3nnc4ccc(Nc5ccccc5)nn34)c2)CC1` gave ALOX12 inh 48%[176 µM].
Cc1ccc(S(=O)(=O)N2CCOCC2)cc1C(=O)Nc1ccc(N2CCCCCC2)cc1 was read as Nrf2 ARE act 4%, ALOX12 inh 1%, mIDH1 inhibitor 4%, LDHA inh -5, Nrf2 inh 21µM* and A549 tox -20%.
`c1ccc(-c2cc(-c3ccc(N4CCOCC4)cc3)nc3ccccc23)cc1` gave Nrf2 ARE act 1%, ALOX12 inh -13%, mIDH1 inhibitor 0%, LDHA inh -5, Nrf2 inh 2% and A549 tox 4%.
Screening Cc1cc(C)cc(OCC(O)CN2CCC(CN3C(=O)c4cccc5cccc(c45)C3=O)CC2)c1 (stereo not drawn) returned Nrf2 ARE act -1%, ALOX12 inh inconclusive, mIDH1 inhibitor -2%, LDHA inh -3, Nrf2 inh 18µM* and A549 tox inconclusive.
Screening CCN(CC)S(=O)(=O)c1ccc(C)c(NC(=O)CNc2cccc(S(=O)(=O)N3CCOCC3)c2)c1 returned Nrf2 ARE act 0%, ALOX12 inh 10%, mIDH1 inhibitor -2%, LDHA inh -3, Nrf2 inh inconclusive and A549 tox -4%.
Cc1ccc(-c2cc(C(=O)N3CCN(c4ccccc4)CC3)c3ccccc3n2)cc1C was read as Nrf2 ARE act 5%, ALOX12 inh -19%, mIDH1 inhibitor -8%, LDHA inh -11 and A549 tox 2%.
`Cc1ccc(CNC(=O)c2ccc3c(=O)c(O)c(-c4ccc(C)cc4)[nH]c3c2)cc1` gave Nrf2 ARE act 7%, ALOX12 inh 176%, mIDH1 inhibitor -23%, LDHA inh -11, Nrf2 inh 21µM* and A549 tox inconclusive.
NC(=S)Nc1ccc(Cl)c(Cl)c1 was read as Nrf2 ARE act 6%, ALOX12 inh inconclusive, mIDH1 inhibitor 12%, LDHA inh -8, Nrf2 inh inconclusive and A549 tox -19%.
For O=C(COC(=O)c1cc(-c2cccs2)nc2ccccc12)NCC(F)(F)F the results were ALOX12 inh -70% and LDHA inh -6.
`CCOC(=O)c1c(N2C(=O)CC(Sc3ccccc3C(=O)O)C2=O)sc2c1CCCC2` (stereo not drawn) gave Nrf2 ARE act 6%, ALOX12 inh 16µM*, mIDH1 inhibitor -2%, LDHA inh -10, Nrf2 inh -3% and A549 tox -1%.
Cc1csc(N(C)C(=O)CSc2nnc(COc3cccc4ccccc34)o2)n1 was read as Nrf2 ARE act 0%, ALOX12 inh 19%, mIDH1 inhibitor 5%, LDHA inh 4, Nrf2 inh 21µM* and A549 tox 0%.
`COc1cccc(NC(=O)Nc2c(NC3CCCCC3)c3ccccc3oc2=O)c1` gave ALOX12 inh inconclusive and LDHA inh -3.
`CCN1CCN(c2ccc(NC(=O)c3cnc4ccccc4n3)cc2C)CC1` gave ALOX12 inh inconclusive and LDHA inh 5.
O=c1cc(-c2cccs2)oc2ccc(Cl)cc12 was read as Nrf2 ARE act 11µM*, ALOX12 inh -1%, mIDH1 inhibitor 3%, LDHA inh -6, Nrf2 inh inconclusive and A549 tox -5%.
Cc1cc2oc(=O)cc(CN3CCCCC3C)c2cc1C (stereo not drawn) was read as Nrf2 ARE act 0%, ALOX12 inh 11µM*!, mIDH1 inhibitor -2%, LDHA inh -4, Nrf2 inh -7% and A549 tox -8%.
`Nc1nccc(/C=C/c2c(Cl)cccc2Cl)n1` gave Nrf2 ARE act 11µM*, ALOX12 inh 0%, mIDH1 inhibitor 6%, LDHA inh -3, Nrf2 inh -10% and A549 tox -1%.
